Bioassay records: PubChem, National Center for Advancing Translational Sciences (NCATS)
An excerpt weighted towards active compounds, which were near 12% of everything screened.
ALDH1A1 block: inhibitors of human aldehyde dehydrogenase 1A1. P00352. 7.3% of 220,000 active. Potency, µM (top dose mostly 75.3 µM), hits mostly inhibitors. Purified ALDH1A1, NADH fluorescence, propionaldehyde substrate; active = well fitted inhibition curve with a large enough effect, not every such curve was filed as active; inconclusive = small, poorly fitted or top-dose-only effect, or another doubt; inactive = no such curve, though single readings can be large or run the other way
Sfp PPTase inh: blocks B. subtilis Sfp PPTase activity. Q9F4F7. Biochemical Sfp PPTase activity, qHTS. Potency, µM, actives largely listed as inhibitors. 3.5% of 310,000 active;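 also: the enzyme is Sfp with the accession as filed and its product quenches rhodamine fluorescence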
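Buffer: 50 mM Hepes-Na pH 7.6, 10 mM MgCl2, 0.01% Nonidet P-40, 0.01% BSA. Enzyme 15 nM, pre-exposed to compound 15 min; substrates then added and fluorescence change tracked over 30 min.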
RORg inh: blocks mouse ROR gamma transcriptional activity; P51450; Drosophila S2 Gal4-RORgamma UAS-luciferase reporter, 20 h; Potency, µM (highest dose often 53.6 µM), most hits filed as inhibitors; 5.4% of 310,000 active; AID 2551; also: nearly all actives have a fitted effect of over 60% in size
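Stable Schneider cell line, Gal4 DNA-binding domain fused to ROR gamma, UAS-luciferase. Cmpd 1 hr RT → CuSO4 700 uM final → 20 hr RT → luciferase reagent 10 min → luminescence.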
Gal4-VP16 FLuc: Gal4-VP16 reporter inhibition counter-screen; Drosophila S2 Gal4-VP16 UAS-luciferase, luminescence, 20 h; Potency, µM (series often up to 53.6 µM), most hits filed as inhibitors; 3.5% of 310,000 active;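 also: Gal4-VP16 expression switched on by copper sulfate through the metallothionein promoter; nearly all actives have a fitted effect of over 50% in size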
PLK1 PBD inh: PLK1 (human) polo-box domain binding inhibition; P53350; Potency, µM, actives largely listed as inhibitors; Plk1 PBD binding of FITC phosphopeptide, fluorescence polarization; 2.8% of 360,000 active; also: series mostly up to about 57 µM; nearly all actives have a fitted effect of over 65% in size
Target sequence (P53350 whole entry, looked up, the tested form may be a part): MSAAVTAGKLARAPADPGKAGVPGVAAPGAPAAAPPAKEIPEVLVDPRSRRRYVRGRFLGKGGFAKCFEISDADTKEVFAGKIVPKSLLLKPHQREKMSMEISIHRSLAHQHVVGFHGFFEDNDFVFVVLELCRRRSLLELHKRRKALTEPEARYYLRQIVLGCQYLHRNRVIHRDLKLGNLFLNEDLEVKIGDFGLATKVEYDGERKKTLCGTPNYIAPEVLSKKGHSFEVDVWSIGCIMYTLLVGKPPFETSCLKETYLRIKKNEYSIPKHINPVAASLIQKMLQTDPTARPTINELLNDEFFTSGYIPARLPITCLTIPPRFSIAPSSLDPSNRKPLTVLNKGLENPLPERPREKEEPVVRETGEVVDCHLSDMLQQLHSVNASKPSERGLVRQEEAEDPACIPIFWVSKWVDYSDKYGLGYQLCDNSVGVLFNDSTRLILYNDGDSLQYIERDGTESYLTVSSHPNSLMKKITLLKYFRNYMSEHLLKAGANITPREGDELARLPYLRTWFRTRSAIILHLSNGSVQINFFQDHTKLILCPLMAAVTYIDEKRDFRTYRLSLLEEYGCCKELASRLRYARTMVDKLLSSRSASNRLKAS
A number is an active result; - = inactive; ? = inconclusive; . = no result given; [ ] = remark or other dose. Unless noted, calls follow the shape of the dose curve; as a rule, active = well fitted curve in the direction sought with a large enough effect; inconclusive = small, poorly fitted or top-dose-only effect, or another doubt; inactive = no such curve, though single readings can be large; an effect the other way counts as inactive or inconclusive.

SMILES | ALDH1A1 block | Sfp PPTase inh | RORg inh | Gal4-VP16 FLuc | PLK1 PBD inh
COC1=CC(=O)OC(c2ccc(C(F)(F)F)cc2)C1 (stereo unspecified) | . | . | . | . | -
COC(=O)Cn1cnc2c(Cl)nc(F)nc21 | . | . | . | . | -
CC(C)(C)c1ccc(/C=C/C(=O)Nc2cccnc2)cc1 | . | - | - | - | -
Cc1cccc2cc(C(c3nnnn3C3CCCC3)N3CCOCC3)c(=O)[nH]c12 (stereo unspecified) | ? | - | - | - | -
Cc1ccc(C2=C/C(=C/c3cccnc3)C(=O)O2)c(C)c1 | ? | 50.1µM | - | - | -
Cc1sc(NC(=O)c2cccs2)c(C(N)=O)c1C | 11µM | 40µM | ? | - | 21µM
O=C(c1ccc(NS(=O)(=O)c2cccc([N+](=O)[O-])c2)cc1)N1CCN(C(=O)c2ccco2)CC1 | . | . | . | . | -
CC(C)Oc1cccc(C(=O)NC(=S)Nc2ccc(N3CCN(C)CC3)cc2)c1 | ? | 71µM | 5.6µM | ? | -
COc1ccc2[nH]c3c(N4CC(C)OC(C)C4)ncnc3c2c1 (stereo unspecified) | ? | - | - | - | -
CSc1ncc(Cl)c(C(=O)C(C#N)c2nc3c(C)cc(C)cc3c(=O)[nH]2)n1 (stereo unspecified) | - | - | - | - | 21.2µM
O=C(NC(=S)N1CCN(c2ccc([N+](=O)[O-])cc2)CC1)c1ccc(F)cc1 | 7.1µM | - | 1.1µM | 1µM | -
COC(=O)Cc1n[nH]c(=O)c2ccccc12 | - | - | - | - | -
Cc1cc2c(c(=O)o1)C(C1C=CCCC1)C(C#N)=C(N)O2 (stereo unspecified) | 7.9µM | - | - | - | -
CC(=O)Nc1ccc(N2C(=O)c3cccc4c(O)ccc(c34)C2=O)cc1 | . | - | - | - | 4.74µM
C[C@H](CO)NC(=O)[C@H]1C[C@@H]1[C@H](NP(=O)(c1ccccc1)c1ccccc1)c1ccccc1 | - | - | - | - | .
CCOC(=O)C1/C(=N\O)CC(C)(O)C(C(=O)OCC)C1c1ccc(OC)c(OC)c1 (stereo unspecified) | - | - | - | - | -
O=C(NCc1ccco1)c1cccnc1Cl | ? | - | - | - | -
CCCc1cc2c(n1Cc1ccc(OC)cc1)C(C)C1CN(C(=O)c3ccccc3)C(C)(C(=O)OC)C21 (stereo unspecified) | ? | - | - | - | .
CC1=NN(C(N)=S)C(=O)C1N=Nc1ccc(Br)cc1 (stereo unspecified) | . | - | 0.447µM | 1.26µM | -
O=C(NC(=S)Nc1cccc(Cl)c1N1CCCC1)c1ccc(-c2cccc([N+](=O)[O-])c2)o1 | 28µM | - | - | - | -
O=C(NC1CCCCCC1)C(=S)NCCc1ccccc1 | 11.2µM | 14.1µM | - | - | 10.6µM
CCN(CC(=O)NCc1cccs1)C(=O)c1ccc(NS(=O)(=O)c2ccc(F)cc2)cc1 | . | . | . | . | -
CCOc1ccccc1NC(=O)Cn1c(=O)oc2cc(Cl)ccc21 | . | - | - | - | -
CC(C)(C)c1ccc(O)c(CN(Cc2cc(C(C)(C)C)ccc2O)c2ccccc2)c1 | -[13.5 µM] | . | . | . | .
COc1cccc(/C=N/NC(=O)CCc2c(C)n[nH]c2C)c1O | . | - | 1.4µM | 3.2µM | -
SMILES | ALDH1A1 block | Sfp PPTase inh | RORg inh | Gal4-VP16 FLuc | PLK1 PBD inh
N#CC1=C(N)Oc2n[nH]c(-c3cccnc3)c2C1c1cc(F)ccc1F (stereo unspecified) | ? | - | - | -[10 µM] | -
COc1ccc(CCNC(=S)NC2CCN(Cc3ccccc3)CC2)cc1 | ? | ? | ? | ? | 29.9µM
Cc1cccc(NC(=O)CN2C(=O)S/C(=C\c3cc(C)n(C)c3C)C2=O)c1 | - | 56.2µM | ? | ? | -
O=C(O)c1cccc([N+](=O)[O-])c1 | - | . | - | - | .
O=C1[C@@H]2C(c3cccnc3)=NO[C@@H]2C(=O)N1c1ccc(Br)cc1 | 7.9µM | ? | - | - | ?
Cc1cc([N+](=O)[O-])cc2c1NC(=O)C2(O)N1CCCCCC1 (stereo unspecified) | 22µM | - | - | - | -
CC(C)NC(=O)C1(C)CN(S(C)(=O)=O)CC(=O)N1Cc1ccc2c(c1)OCO2 (stereo unspecified) | . | . | . | . | -
CCOC(=O)c1cnn(-c2cc(C)c3ccccc3n2)c1N | - | - | 0.112µM | ? | -
CCc1nc2c(OCC3CCCCC3)cccn2c1N(C=O)Cc1ccc(OC)cc1 | . | . | . | . | -
C=CC1=C2C=C(C3CC3)N(Cc3ccccc3)C=C2C(=O)C(C)(OC(=O)c2ccco2)C1=O (stereo unspecified) | -[13.5 µM] | - | . | . | .
COc1ccc(-n2nnc3c(SCc4ccccc4)ncnc32)cc1 | 13µM | - | ? | - | -
COCC(=O)N(CCc1ccc(OC)c(OC)c1)Cc1nc2ccccc2c(=O)[nH]1 | - | - | - | - | -
CCOC(=O)c1sc(NC(=O)CSc2ccccn2)c(C#N)c1C | 25.1µM | - | - | - | -
O=C(Nc1ccc(F)c(Cl)c1)Nc1nnc([C@H]2C[C@H](O)[C@@H](CO)O2)s1 | . | . | . | . | -
COc1cc(C2Nc3ccc4ncccc4c3C3=C2C(=O)CCC3)ccc1O (stereo unspecified) | - | - | - | - | -
COc1cccc(Nc2ncc3nc(C)c(=O)n(Cc4cccs4)c3n2)c1 | ? | - | - | - | .
CC1([N+](=O)[O-])COC(c2cccc3ccccc23)OC1 (stereo unspecified) | . | . | . | . | -
CC1(C)S[C@@H]2[C@H](NC(=O)COc3ccccc3)C(=O)N2[C@H]1C(=O)O | - | - | - | ? | .
Cc1cc(OC(=O)Nc2ccccc2)ccc1Cl | . | . | . | . | -
Cn1c(=N)n(CC(=O)O)c2ccccc21 | - | - | - | - | -
COc1cc(CNCCN2CCOCC2)ccc1OCC(=O)NC(C)(C)C | - | 71µM | - | -[10 µM] | -
C[C@@H](C(=O)NCc1ccccn1)[C@@H]1C[C@@]1(C)[C@@H](NC(=O)OCc1ccccc1)c1ccccc1 | - | - | ? | - | -
Cc1ccc(C(=O)N/N=C\C=C\c2ccc(Br)cc2)cn1 | - | - | 0.56µM | 2.2µM | ?
CCCCNC(=O)c1[nH]c(C2CCNCC2)nc1-c1cccc(C(F)(F)F)c1 | . | . | . | . | -
N#CC1=C(N)Oc2n[nH]c(-c3ccccn3)c2C1c1c(F)cccc1Cl (stereo unspecified) | - | - | 3.2µM | 8.9µM | -
SMILES | ALDH1A1 block | Sfp PPTase inh | RORg inh | Gal4-VP16 FLuc | PLK1 PBD inh
OC[C@H]1NC[C@H](O)[C@@H](O)[C@H]1O | - | - | - | - | .
Cc1ccsc1/C=N/NC(=O)c1ccc(Cn2cc(Br)cn2)o1 | - | - | 13µM | ? | -
O=C(Nc1ccccc1F)Nc1cc(S(=O)(=O)N2CCOCC2)ccc1N1CCCC1 | ? | - | - | - | -
Cc1ccc2[nH]c3c(c2c1)CC/C(=C/c1ccccc1)C3=O | - | - | 4µM | 6.3µM | -
O=C1OC(c2ccc(Cl)cc2)=C/C1=C/c1cccnc1 | . | - | - | - | -
CC(c1ccccc1)n1c(-c2ccc(Cl)cc2)n[nH]c1=S (stereo unspecified) | . | - | 5.6µM | 6.3µM | -
